Experimental data reported in PubChem BioAssay AID602410 (Johns Hopkins Ion Channel Center, 2012).
The campaign covered roughly 340,000 compounds. About 2,800 (0.82%) were called active.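 How the source made its calls: active means B-score under library mean minus 4 SD, starting fluorescence ratio at most library mean plus 5 SD; inactive means the rest.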 This excerpt belongs to a sample that is enriched for actives.

The molecules below were run against Potassium channel subfamily K member 3 (Homo sapiens) (UniProt O14649) (assay: human KCNK3 channel inhibitors, primary screen, CHO cells, FluxOR thallium flux, B-score (AID 602410;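 on B-score: more negative B-score means stronger inhibition of thallium flux through KCNK3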)). Conditions: FluxOR fluorescence, at 10 µM; active compounds read low.
Chain of Potassium channel subfamily K member 3 (Homo sapiens) (O14649 whole entry, looked up): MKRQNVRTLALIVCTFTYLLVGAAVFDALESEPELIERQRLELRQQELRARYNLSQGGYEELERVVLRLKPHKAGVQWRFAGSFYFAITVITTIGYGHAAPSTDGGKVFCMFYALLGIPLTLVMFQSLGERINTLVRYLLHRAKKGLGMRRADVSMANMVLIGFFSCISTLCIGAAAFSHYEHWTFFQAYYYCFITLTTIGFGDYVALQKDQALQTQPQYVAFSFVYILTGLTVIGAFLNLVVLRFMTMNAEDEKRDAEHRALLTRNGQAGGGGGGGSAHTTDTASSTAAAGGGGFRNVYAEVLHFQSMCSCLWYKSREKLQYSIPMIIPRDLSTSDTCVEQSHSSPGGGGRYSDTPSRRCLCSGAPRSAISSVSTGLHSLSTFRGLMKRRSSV

B-score, active:
COc1ccccc1N1CCN(C(=O)c2cc3c(-c4ccc(Cl)cc4)nn(C)c3s2)CC1 -10.1, COc1ccc2c(c1)c(=Cc1ccc(N(C)C)cc1)c1cc(-c3ccccc3)[n+](C)n12 -15.6, N#Cc1cccc(NC(=O)COC(=O)c2ccccc2C(=O)c2ccc(Cl)c([N+](=O)[O-])c2)c1 -11.8, Cn1nc(-c2ccc(Cl)cc2)c2cc(C(=O)NCc3ccco3)sc21 -13.2, CCOC(=O)CSc1nc2c(sc(=S)n2CCc2ccccc2)c(=O)n1Cc1ccco1 -9.18, CC(=O)N1CCCc2cc(S(=O)(=O)N3CCCC(C(=O)N4CCN(c5cccc(Cl)c5)CC4)C3)ccc21 (stereo unspecified) -9.62, COc1ccc(Cl)cc1NC(=O)C(C)N1CCc2ccccc21 (stereo unspecified) -8.75, O=C(/C=C/NNC(=O)c1cccc(Br)c1)c1ccccc1 -9.94, COc1ccc(-c2nc(CCNC(=O)c3ccc(Br)o3)cs2)cc1 -10.2, COc1cccc(/C=N/Nc2cc(C)nc(-c3ccccc3O)n2)c1O -11.6, Cc1nc2ccccc2cc1OCc1ccc(F)cc1 -11.4, CCc1ccc2nc3sc(C(=O)Nc4nnc(CC)s4)c(N)c3cc2c1 -9.98, Cc1cc2oc(=O)cc(CN(C)Cc3ccc(OC(F)F)cc3)c2cc1Cl -10.4, FC(F)(F)c1cccc(-c2cc3ccccc3nc2N2CCCC2)c1 -9.37, COc1ccc(C(C)=O)cc1COc1ccc(Cl)c(C)c1 -10.4, CN(CCC(=O)Nc1cc(S(=O)(=O)N(C)C)ccc1Cl)CC(=O)Nc1ccc(F)cc1 -16.6, O=C(Nc1ccccc1N1CCCC1)c1ccc2ccccc2c1 -8.97, C=CCc1cc(S(=O)(=O)c2ccc(O)c(CC=C)c2)ccc1O -11, Cc1nonc1C1CCCN1C(=O)c1cc(COc2cccc(C(F)(F)F)c2)on1 (stereo unspecified) -9.02, CCCc1cc(C(=O)N2CCCC(CO)(CCCc3ccccc3)C2)n(C)n1 (stereo unspecified) -9.3, C=CCN(C(=O)c1cc(C)cc(C)c1)C1(C(=O)Nc2ccccc2)CCN(C(C)C)CC1 -9.18

B-score, inactive:
COc1cccc(NC(=O)C(Sc2nc3ccccc3c(=O)n2CC(C)C)c2ccccc2)c1 (stereo unspecified), CC1CC(C)CN(C(=O)CSc2ccsc2[N+](=O)[O-])C1 (stereo unspecified), Cc1cccc(C(=O)N2CCN(S(=O)(=O)N3CCCCC3)CC2)c1, CC(=O)c1c(C)c[nH]c1C, O=C(COc1ccccc1F)Nc1nc(-c2ccccn2)cs1, COc1ccc2c3c(c(=O)oc2c1OCC(=O)C(C)(C)C)CCCC3, CCOc1ccc(S(=O)(=O)N2CCC(C(=O)OCc3ccc(OC)cc3)CC2)cc1, Clc1ccc(CSc2nnc(/C=C/c3ccccc3)o2)c(Cl)c1, O=C(COC(=O)Cn1[nH]c(=O)c2ccccc2c1=O)Nc1ncc(Cl)cc1Cl, O=C(Nc1ccccc1N1CCCC1)c1ccc(F)c(S(=O)(=O)N2CCOCC2)c1, O=C(Nc1cccnc1)c1cc([N+](=O)[O-])ccc1Cl, CCOc1ccc(OCC)c(NC(=O)C(NS(=O)(=O)c2ccc3c(c2)oc(=O)n3C)C(C)C)c1 (stereo unspecified), COc1ccc(C(=O)CSc2nnnn2C)c(OC)c1, COc1ccc(C)cc1NC(=O)CNCc1cccs1, Cc1ccc(C(=O)N/N=C\c2cc(Br)c(Br)o2)cn1, Cc1ccc2nc(NC(=O)C3CSC4(C)CCC(=O)N34)sc2c1 (stereo unspecified), CC(NCC(=O)Nc1cc(Cl)cc(Cl)c1)c1ccccc1 (stereo unspecified), COc1ccc(CC(=O)N[C@@H](CCSC)c2nc3ccccc3[nH]2)cc1, Cc1ccc(NC(=O)c2sc3nc(N)c(C#N)cc3c2N)cc1, CS(=O)(=O)N(CC(=O)N1CCc2ccccc2C1)c1ccc(Br)cc1, Cc1ccccc1NC(=O)Nc1ccccc1N1CCCCC1, COc1cccc(CN(C)CC(=O)Nc2ccccc2C(=O)Nc2ccccc2)c1, CCc1cccc(NC(=O)C2CCCN(S(=O)(=O)c3ccc4[nH]c(=O)ccc4c3)C2)c1 (stereo unspecified), O=C(NN=C1CCC(=NNC(=O)c2cccnc2)CC1)c1cccnc1, Cc1cc(OC(=O)c2c(Cl)cccc2Cl)nc(C)n1, CCOC(=O)N1CCC(N(CCOC)C(=O)Nc2ccc(C)c(C)c2)CC1, O=c1oc2c(CN3CCCCC3)c(O)ccc2c2c1CCCCC2, O=C(OCN1C(=O)c2ccccc2C1=O)/C(=C\c1ccco1)NC(=O)c1ccccc1, CC(Nc1nc(N2CCOCC2)nc2ccccc12)c1ccccc1 (stereo unspecified), COc1cccc(C(O)c2nc3ccccc3n2C)c1 (stereo unspecified), Cc1ccccc1NC(=S)NNC(=O)c1cccc(Br)c1, CCOc1ccc2oc(C(=O)N(CC)CC(=O)Nc3ccc(NC(C)=O)cc3)c(C)c2c1, CC(Oc1ccccc1[N+](=O)[O-])C(=O)N/N=C/c1ccoc1 (stereo unspecified), Cc1nn(CC(=O)Nc2ccc(N(C)C)cc2)c(C)c1[N+](=O)[O-], O=C(OCC(O)C(O)COC(=O)c1ccccc1)c1ccccc1 (stereo unspecified), O=S(=O)(O)CCN1CCOCC1, CNc1ccc([N+](=O)[O-])cc1C(=O)O, COc1ccc(C(c2nnnn2C2CCCCC2)N2CCN(c3ccccc3F)CC2)cc1 (stereo unspecified), O=c1c(-c2ccc3c(c2)OCCO3)c(C(F)(F)F)oc2cc(O)cc(O)c12, O=C(Nc1ccccc1N1CCOCC1)c1ccncc1, Cc1ccc(OCCC(=O)Nc2ccc(S(=O)(=O)Nc3nccs3)cc2)cc1, CC(C)(C)C(=O)Nc1c(Br)c(C2CC2)nn1-c1ccccc1, N#Cc1c(NC(=O)CSc2nc3ccccc3c(=O)n2Cc2ccco2)sc2c1CCCC2, Cc1ccc(CN(C)Cc2cc(=O)oc3cc(C)c(Cl)cc23)cc1, COc1ccc(NC(=O)c2cc3nc(-c4ccccc4)cc(C)n3n2)cc1OC, O=C(NCCc1csc(-c2ccccc2)n1)c1ccccc1F, COc1ccc(CNCCCn2cnc3c(OCc4ccccc4)ncnc32)cc1, CCC(C(=O)NCCC(C)C)N(Cc1ccccc1Cl)C(=O)c1snc(C(N)=O)c1N (stereo unspecified), COC(=O)COc1ccc2c(c1C)O/C(=C\c1ccco1)C2=O, CCC(C)Sc1nc2c(c(=O)[nH]c(=O)n2C)n1CC(O)COc1cccc2ccccc12 (stereo unspecified), Cc1ccc(NCc2n[nH]c(=S)n2-c2ccccc2)cc1Cl, COC(=O)c1cccc(-n2[nH]nnc2=S)c1, Cc1ccc(C(=O)NNC(=O)CSc2nnc3ccccn23)cc1, CC1(c2ccccc2)NC(=O)N(CC(=O)Nc2cc(Cl)ccc2N2CCOCC2)C1=O (stereo unspecified), O=P(c1cccs1)(c1cccs1)c1cccs1, O=C(O)c1ccccc1C(=O)NC1=NN(c2ccccc2)CC1, Cc1ccccc1-c1nc(CS(=O)(=O)CC(=O)NC(C)c2ccccc2)c(C)o1 (stereo unspecified), COc1c(N2CCN(C(=S)Nc3ccccc3F)C(C)C2)c(F)cc2c(=O)c(C(=O)O)cn(C3CC3)c12 (stereo unspecified), S=c1[nH]nc(-c2ccco2)n1/N=C/c1ccc(Br)s1, COc1ccccc1CN1CCN(C(c2ccccc2)c2ccccc2)CC1, O=C(C(c1ccccc1)c1ccccc1)N1CCN(CC(O)COc2ccccc2)CC1 (stereo unspecified), O=C(COC(=O)c1cccs1)NCc1cccs1, NNC(=O)c1cccc(COCC(F)(F)C(F)F)c1, Cc1cc(C)c(C)c(S(=O)(=O)N[C@@H](C)C(=O)OC(C)C(=O)NC(N)=O)c1C (stereo partly specified), CCOc1ccc(-c2nc(N)ncc2-c2ccccc2OC)c(O)c1, O=C(c1cc(COc2cccc(C(F)(F)F)c2)on1)N1CCSCC1, O=C(CSc1ccccc1)Nc1cc(Cl)ccc1Oc1ccccc1, COc1ccc(N2CCN(S(=O)(=O)c3ccc4c(c3)NC(=O)C(C)C(=O)N4)CC2)cc1 (stereo unspecified), CC(C(=O)c1ccc(-c2ccccc2)cc1)[n+]1cccc(Br)c1 (stereo unspecified), CC(C)(C)n1nnnc1C(c1cccs1)N(Cc1cccnc1)CC1CCCO1 (stereo unspecified), COc1ccc(-c2cc(C(=O)N(C)CC(=O)Nc3ccccc3Cl)c3ccccc3n2)cc1OC, N#C/C(=C\C1=C(N2CCOCC2)C(=C\c2ccccc2)/CC1)C(=O)Nc1ccccc1F, COc1ccc(NC(=O)c2sc3nc(C)nc(N4CCN(c5ccccn5)CC4)c3c2C)c(OC)c1, O=Cc1c(Cl)cccc1Cl, CN(C)S(=O)(=O)c1cccc(NC(=O)Cc2ccsc2)c1, CN(CC(=O)Nc1ccc(F)cc1)CC(=O)Nc1ccc(Cl)c(S(=O)(=O)N2CCOCC2)c1, CCOC(=O)C1CCCN(C(=O)C2CCN(S(=O)(=O)c3ccc(Cl)c(C(F)(F)F)c3)CC2)C1 (stereo unspecified), COc1cc(C(=S)N2CCOCC2)cc(OC)c1OC(=O)c1cc([N+](=O)[O-])cc([N+](=O)[O-])c1, NC(=S)Nc1c(Cl)cccc1Cl, Cc1ccc(S(=O)(=O)N2CCN(CC(=O)N/N=C/c3ccc(Br)s3)CC2)cc1
